{
  "source": "PubChem BioAssay (NCATS)",
  "note": "Several values for one entry are separate records, joined by “and”; a condition that tells them apart may be missing. Equal values may be shown once. Inconclusive results are not listed. Where a structure was tested more than once in an assay, its records may differ in their call. Values without a mark were called inactive. Activity calls are given as the source filed them. Calls follow the shape of the dose curve; as a rule, active = well fitted inhibition curve with a large enough effect; inconclusive = small, poorly fitted or top-dose-only effect; inactive = flat fitted curve, though single readings scatter. Where a SMILES comes first, the peptide text is derived from it. Bridges are numbered along the chain shown (N, C = ends). [ ]: non-standard residue; d: D form. The star is where a group is joined. Dab(CH2SO3H) = N[C@@H](CCNCS(=O)(=O)O)C(=O)O; X3 = CC[C@@H](C)CCCCC(=O)*; Dab = NCC[C@H](N)C(=O)O",
  "data": [
    {"test_system": "KB-3-1", "experiment": "Cytotoxic Profiling of Annotated Libraries Using Quantitative High-Throughput Screening (AID 1296008); also: nearly all actives have a fitted effect of over 60% in size; also: potency is read from the fitted curve at half-maximal effect; as to max response: % is scaled to controls: 0 for no effect and ±100 for the full control effect", "details": "Five cell lines viability, CellTiter-Glo ATP luminescence, 48-72 h; max response: active compounds read low", "outline": "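Cells exposed to compounds for 48 or 72 hr at 37 degrees Celsius. Viability read as ATP-coupled luminescence with CellTiter-Glo after 10 min at room temperature.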", "units": {"max response": "%"}, "values": [
      {"smiles": "O=C(O)C1CCCN1", "note": "(stereo not drawn)", "max response": 3.27},
      {"smiles": "NCc1ccccc1CC(=O)N[C@@H]1C(=O)N2C(C(=O)O)=C(CSc3nnnn3CC(=O)O)CS[C@H]12", "max response": -8.7},
      {"smiles": "CC(=O)O[C@]1(C(C)=O)CC[C@H]2[C@@H]3CCC4=CC(=O)CC[C@]4(C)[C@@]3(F)[C@@H](O)C[C@@]21C", "max response": 28.7},
      {"smiles": "CC(Oc1ccccc1)C(=O)N[C@@H]1C(=O)N2[C@@H]1SC(C)(C)[C@@H]2C(=O)O", "note": "(stereo partly drawn)", "max response": -0.849},
      {"smiles": "CC(C)NCC1CCc2cc(CO)c([N+](=O)[O-])cc2N1", "note": "(stereo not drawn)", "max response": 2.46},
      {"smiles": "CC(C)C(=O)OCC(=O)[C@@]12O[C@H](C3CCCCC3)O[C@@H]1C[C@H]1[C@@H]3CCC4=CC(=O)C=C[C@]4(C)[C@H]3[C@@H](O)C[C@@]12C", "max response": -5.72},
      {"smiles": "CO[C@@H]1[C@@H](O[C@@H]2O[C@H](C)[C@@H](O[C@H]3C[C@@](C)(O)[C@@H](OC(=O)CC(C)C)[C@H](C)O3)[C@H](N(C)C)[C@H]2O)[C@@H](CC=O)C[C@@H](C)C(=O)/C=C/C2OC2C[C@@H](C)OC(=O)C[C@H]1OC(C)=O", "note": "(stereo partly drawn)", "max response": 20.2},
      {"smiles": "COc1ccc(C[C@@H](C)NC[C@H](O)c2ccc(O)c(NC=O)c2)cc1", "max response": 2.59},
      {"smiles": "CC(=O)N(CC(C)C(=O)O)c1c(I)cc(I)c(N)c1I", "note": "(stereo not drawn)", "max response": -8.47},
      {"smiles": "C=CC1=C(C)C2=CC3=NC(=C(CC(=O)[O-])C4=NC(=C(C)C4=C([O-])[O-])C=c4[n-]c(c(C)c4CC)=CC1=N2)C(CCC(=O)[O-])C3C.[Cu+2].[Na+].[Na+].[Na+]", "note": "(stereo not drawn)", "max response": -6.08},
      {"smiles": "CCOc1cc2ncc(C#N)c(Nc3ccc(OCc4ccccn4)c(Cl)c3)c2cc1NC(=O)/C=C/CN(C)C", "max response": -14.4},
      {"smiles": "C[C@H](CCC(=O)O)[C@H]1CC[C@H]2[C@@H]3[C@H](O)C[C@@H]4C[C@H](O)CC[C@]4(C)[C@H]3CC[C@]12C", "max response": 0.682},
      {"smiles": "COc1cc2c(cc1O)CCN[C@]21CS[C@@H]2c3c(OC(C)=O)c(C)c4c(c3[C@H](COC1=O)N1[C@@H]2[C@H]2c3c(cc(C)c(OC)c3O)C[C@@H]([C@@H]1O)N2C)OCO4", "Potency": "5.2 nM (active) and 28.2 nM (active)"},
      {"smiles": "Cc1cc(CC(C)CC(C)(C)C)n(O)c(=O)c1", "note": "(stereo not drawn) (tested in a mixture with another compound)", "max response": 29.3},
      {"smiles": "CC(=O)OCC(=O)[C@@]1(O)CC[C@H]2[C@@H]3C[C@H](C)C4=CC(=O)C=C[C@]4(C)[C@H]3[C@@H](O)C[C@@]21C", "max response": 15.9},
      {"smiles": "CO[C@H]1C=CO[C@@]2(C)Oc3c(C)c(O)c4c(O)c(c5c(nc6cc(C)ccn65)c4c3C2=O)NC(=O)/C(C)=C\\C=C[C@H](C)[C@H](O)[C@@H](C)[C@@H](O)[C@@H](C)[C@H](OC(C)=O)[C@@H]1C", "max response": 5.41},
      {"smiles": "C[C@]12C=CC(=O)N[C@@H]1CC[C@@H]1[C@@H]2CC[C@]2(C)[C@@H](C(=O)Nc3cc(C(F)(F)F)ccc3C(F)(F)F)CC[C@@H]12", "max response": 5.03},
      {"smiles": "CC[C@@H](C)CCCCC(=O)N[C@@H](CCNCS(=O)(=O)O)C(=O)N[C@H](C(=O)N[C@@H](CCNCS(=O)(=O)O)C(=O)N[C@H]1CCNC(=O)[C@H]([C@@H](C)O)NC(=O)[C@H](CCNCS(=O)(=O)O)NC(=O)[C@H](CCNCS(=O)(=O)O)NC(=O)[C@H](CC(C)C)NC(=O)[C@@H](CC(C)C)NC(=O)[C@H](CCNCS(=O)(=O)O)NC1=O)[C@@H](C)O", "note": "(X3-[Dab(CH2SO3H)]T[Dab(CH2SO3H)][Dab][Dab(CH2SO3H)][dL]L[Dab(CH2SO3H)][Dab(CH2SO3H)]T; lactam 4-C)", "max response": 9.65},
      {"smiles": "CCC(=O)OCC(=O)[C@@]1(OC(=O)CC)[C@H](C)C[C@H]2[C@H]3[C@H]([C@@H](O)C[C@@]21C)[C@@]1(C)C=CC(=O)C=C1C[C@H]3Cl", "max response": 31.3},
      {"smiles": "COC(=O)[C@H]1[C@H]2C[C@@H]3c4[nH]c5ccccc5c4CCN3C[C@H]2C[C@@H](OC(=O)c2cc(OC)c(OC)c(OC)c2)[C@@H]1OC", "Potency": "7.31 µM (active)", "max response": -19.2},
      {"smiles": "COc1cc2c(Nc3ccc(Cl)c(Cl)c3F)ncnc2cc1OCC1C[C@@H]2CN(C)C[C@@H]2C1", "note": "(stereo partly drawn)", "Potency": "18.4 µM (active)"},
      {"smiles": "CN1CCC(CN2c3ccccc3Sc3ccccc32)C1", "note": "(stereo not drawn)", "max response": -8.09}
    ]}
  ]
}
